From PubChem
An excerpt weighted towards active compounds, which were near 7.9% of everything screened.
SW480 rerep – DNA re-replication induction in SW480 cells | SW480 DNA re-replication, Hoechst DNA content imaging, 48 h | Potency, µM (top dose mostly 46.1 µM), most hits filed as activators | actives 1.8% (n = 340,000) | AID 624297; further: nearly all actives have a fitted effect of over 55% in size
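Treated cells incubate 48 hr (37 C, 5% CO2), are stained 40 min with Hoechst, and nuclear fluorescence is enumerated; a rise in nuclei with high DNA signal marks re-replication.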
KB-V1 cytotox – KB-V1 MDR subline cytotoxicity. AID 1347076. actives 3.4% (n = 400,000). Potency, µM (doses to about 46.1 µM), hits mostly cytotoxic. KB-V1 MDR cells viability, CellTiter-Glo, 72 h; further: nearly all actives have a fitted effect of over 60% in size
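Following 72 h at 37 degrees C with compound, KB-V1 cell viability was read by CellTiter-Glo luminescence, medium being phenol-red-free DMEM plus 10% FBS; concentration-response parameters came from normalized, curve-fitted qHTS data.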
KB-3-1 tox – KB-3-1 parental cell cytotoxicity; Potency, µM (series often up to 46.1 µM), actives largely listed as cytotoxic; actives 1.4% (n = 400,000); AID 1347075; KB-3-1 viability, CellTiter-Glo ATP luminescence, 72 h; further: nearly all actives have a fitted effect of over 60% in size
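Multi-concentration cytotoxicity screen in KB-3-1 cells grown in DMEM lacking phenol red with 10% FBS. After 72 h at 37 °C with compound, ATP-dependent luminescence was recorded.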
MCF10A rerep – induces DNA re-replication in MCF 10a normal breast cells. MCF 10A DNA re-replication, Hoechst nuclear intensity, 48 h. Potency, µM (titrated, usually from 46.1 µM), usual class: activators. actives 2.9% (n = 350,000). AID 624296; further: nearly all actives have a fitted effect of over 50% in size
HT1080 IDH1KD tx – HT-1080 IDH1 knockdown cell toxicity (counter line); HT-1080 IDH1 knockdown viability, ATP luminescence, 48 h; Potency, µM (titrated, usually from 46.1 µM), usual class: cytotoxic; actives 2% (n = 360,000); AID 686971
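Luminescent ATP read-out (CellTiter-Glo, 10 min at room temperature) after 48 h compound exposure at 37 °C gave viability of IDH1-knockdown HT-1080 cells. Activity was normalised to DMSO and cell-free wells, then fitted as concentration-response curves.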
HT1080-NT tox – kills 2HG-producing HT-1080-NT fibrosarcoma cells; Potency, µM (doses to about 46.1 µM), most hits filed as cytotoxic; HT-1080-NT fibrosarcoma viability, CellTiter-Glo ATP luminescence, 48 h; actives 1.6% (n = 360,000);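 further: NT is the 2HG producing partner of a matched IDH1 knockdown line; nearly all actives have a fitted effect of over 55% in size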
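750 cells/well, RPMI + 5% FBS; 2 h settle, compound pin-transfer, 48 h at 37 degrees C. CellTiter-Glo 10 min RT, luminescence. Normalized to DMSO and media-only wells.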
Of the large screens only hits and unclear results are named; the others gave an inactive call; ! = not confirmed by another sample. The call rests on the fitted dose curve; in most records, active means well fitted curve in the direction sought with a large enough effect; inconclusive means small, poorly fitted or top-dose-only effect, or another doubt; inactive means no such curve, though single readings can be large; an effect the other way counts as inactive or inconclusive.

COc1ccc(NC(=O)CN2C(=O)c3cccc4cccc2c34)cc1OC	SW480 rerep inconclusive, MCF10A rerep inconclusive, HT1080 IDH1KD tx inconclusive, HT1080-NT tox inconclusive
COc1ccc(-c2cc(=O)c3ccccc3s2)cc1	KB-V1 cytotox 15µM
Cc1cc(-c2nnc(-c3cc4ccccc4oc3=O)o2)c(C)n1-c1ccccc1	SW480 rerep inconclusive, KB-V1 cytotox inconclusive, KB-3-1 tox inconclusive, MCF10A rerep 5.8µM
O=C(CCl)Nc1ccc(N2CCCCCC2)cc1	SW480 rerep 20.6µM, KB-3-1 tox inconclusive, MCF10A rerep 14.6µM, HT1080 IDH1KD tx 18.4µM, HT1080-NT tox 23.1µM
CC(=O)Oc1ccccc1C1C[C@]2(C)CC(=O)NC2N1C(C)=O (some centres undefined)	none
C/C(=C\C(=O)C(F)(F)F)Nc1cc(C)cc(C)c1	none
O=C1/C(=C\c2ccc([N+](=O)[O-])cc2)CCc2ccccc21	none
CCOc1ccc(-c2cc(C(=O)N3CCN(c4ccccn4)CC3)c3ccccc3n2)cc1	SW480 rerep inconclusive, KB-V1 cytotox inconclusive, KB-3-1 tox 4.1µM!, MCF10A rerep inconclusive, HT1080 IDH1KD tx inconclusive, HT1080-NT tox inconclusive
CCOC(=O)CSc1nnc(CSc2nc3ccccc3s2)n1C	none
O=C(Nc1ccc(Cl)cc1)N[C@@H]1CC[C@H](CCNS(=O)(=O)c2ccccc2F)O[C@@H]1CO	none (no result: SW480 rerep, MCF10A rerep)
CN(Cc1ccccc1)C(=O)CCSc1nc(-c2ccc3c(c2)OCO3)cc(C(F)(F)F)n1	KB-V1 cytotox 2.59µM, HT1080 IDH1KD tx inconclusive
CCCC(CC)Sc1nc2c([nH]1)c(=S)n(C)c(=O)n2C (centres undefined)	SW480 rerep inconclusive, KB-V1 cytotox 3.7µM, KB-3-1 tox inconclusive, MCF10A rerep inconclusive
Cc1sc(NC(=O)c2cc(-c3ccccc3)nc3ccccc23)c(C(N)=O)c1C	KB-V1 cytotox inconclusive, KB-3-1 tox inconclusive
Cc1cc(SCC(=O)c2ccccc2)n2ncc(-c3ccccc3)c2n1	none
CC1(C)Oc2ccc3ccc(=O)oc3c2C(/C=N/O)C1=O (centres undefined)	SW480 rerep inconclusive
CCc1onc(C)c1C(=O)O	none
Cc1ccc(NC(=O)C2CCN(C(=O)c3ccc(Cl)cc3)CC2)nc1	none
COc1ccccc1C1c2ccc3ccccc3c2Oc2ncn(CCN(C)C)c(=N)c21 (centres undefined)	SW480 rerep inconclusive, KB-V1 cytotox inconclusive, KB-3-1 tox inconclusive, MCF10A rerep 9.2µM, HT1080 IDH1KD tx 8.2µM, HT1080-NT tox 10µM
O=C(Nc1ncc([N+](=O)[O-])s1)c1cccs1	KB-V1 cytotox 16µM, KB-3-1 tox inconclusive, MCF10A rerep inconclusive, HT1080 IDH1KD tx 21µM, HT1080-NT tox 23µM
CCCCn1c(NS(=O)(=O)c2ccccc2)c(S(=O)(=O)c2ccc(C)cc2)c2nc3ccccc3nc21	SW480 rerep 13µM, KB-V1 cytotox inconclusive, KB-3-1 tox 12µM, MCF10A rerep inconclusive
CC1(C(=O)NCCc2c[nH]c3ccccc23)CCN1Cc1ccccc1OC(F)F (centres undefined)	KB-3-1 tox inconclusive, HT1080 IDH1KD tx inconclusive, HT1080-NT tox 23µM (no result: SW480 rerep, MCF10A rerep)
Cc1onc(-c2c(F)cccc2Cl)c1-c1nnc(-c2cccc3ccccc23)o1	KB-V1 cytotox inconclusive
CCOCCCNC(=O)/C(C#N)=C/c1cc(OC)c(O)c([N+](=O)[O-])c1	SW480 rerep inconclusive, KB-V1 cytotox 5.8µM, KB-3-1 tox 7.3µM, MCF10A rerep 4.6µM, HT1080 IDH1KD tx 4.6µM, HT1080-NT tox 6.5µM
CCOCCCNC(=O)/C(C#N)=C/c1ccc(C(=O)OC)cc1	none
O=C(CN(CC(=O)N1CCOCC1)S(=O)(=O)c1ccc(Br)s1)N1CCOCC1	none
CCC(=O)Nc1c(S(=O)(=O)c2ccccc2)c2nc3ccccc3nc2n1C(C)c1ccccc1 (centres undefined)	SW480 rerep inconclusive, KB-3-1 tox inconclusive, MCF10A rerep 21µM
CCOC(=O)c1[nH]c2ccccc2c1NC(=O)c1ccccc1OCC	KB-V1 cytotox inconclusive, KB-3-1 tox 1.64µM (no result: SW480 rerep, MCF10A rerep, HT1080 IDH1KD tx, HT1080-NT tox)
CCCNC(=O)NS(=O)(=O)c1ccc(Cl)cc1	none
Cc1occc(=O)c1OC(=O)Nc1ccc(Cl)c(Cl)c1	KB-V1 cytotox inconclusive, KB-3-1 tox inconclusive, MCF10A rerep 18µM, HT1080 IDH1KD tx inconclusive, HT1080-NT tox 23µM
Cc1cccc2cc(C(c3nnnn3CC3CCCO3)N3CCc4ccccc4C3)c(=O)[nH]c12 (centres undefined)	KB-V1 cytotox inconclusive
CC(C)OC(=O)Cc1nc2sc(-c3ccccc3)cc2c(=O)[nH]1	KB-V1 cytotox inconclusive
CCSC1=N/C(=C\c2ccc(OC)cc2)C(=O)N1	none
NC(c1csc(NC(=O)Nc2cccc(Cl)c2)n1)C1CCCCC1 (centres undefined)	KB-3-1 tox inconclusive, HT1080 IDH1KD tx 18.4µM, HT1080-NT tox 18.4µM (no result: SW480 rerep, MCF10A rerep)
Cc1ccc(/C=C/C(=O)c2ccccc(=O)c2O)cc1C	SW480 rerep inconclusive, KB-V1 cytotox 20.6µM, KB-3-1 tox 9.2µM, MCF10A rerep 20.6µM, HT1080 IDH1KD tx inconclusive, HT1080-NT tox 18.4µM
CCN(CC)c1ccc(C(=O)OCC(=O)Nc2cccc(S(=O)(=O)NC3=NCCCCC3)c2)cc1	KB-V1 cytotox 21µM, KB-3-1 tox inconclusive, MCF10A rerep inconclusive
Clc1ccc(/C=N/Nc2nnc(-c3ncc[nH]3)c3ccccc23)cc1	KB-V1 cytotox 7.31µM, HT1080 IDH1KD tx inconclusive, HT1080-NT tox inconclusive
COc1ccccc1N(CC(=O)NCC1CCCO1)C(=O)CNS(=O)(=O)c1ccc(Cl)cc1 (centres undefined)	SW480 rerep 0.731µM
CCN(CC)CCSc1nnc2c3cc(C)ccc3n(Cc3ccccc3)c2n1	MCF10A rerep inconclusive, HT1080 IDH1KD tx 23µM, HT1080-NT tox 16µM
COc1cc(/C=N/Nc2nc(Nc3ccc(C)cc3)nc(-n3nc(C)cc3C)n2)cc(OC)c1OC	SW480 rerep 13µM, KB-V1 cytotox inconclusive, MCF10A rerep inconclusive, HT1080 IDH1KD tx 2.8µM, HT1080-NT tox 4.5µM
O=C(Nc1ccccc1N1CCCCC1)c1ccc([N+](=O)[O-])o1	SW480 rerep inconclusive, KB-V1 cytotox inconclusive, KB-3-1 tox inconclusive, MCF10A rerep inconclusive
CC(=O)Oc1ccc(N2C(=O)C3C4C=CC(O4)C3C2=O)cc1 (centres undefined)	none
O=C(C1CCCCC1)N1CCN(S(=O)(=O)c2ccc(Cl)cc2)CC1	MCF10A rerep inconclusive
COc1cc(/C=C/C(=O)CC(=O)/C=C/c2ccc(O)c(OC)c2)ccc1O	SW480 rerep 12µM!, KB-3-1 tox inconclusive, MCF10A rerep 26µM!, HT1080 IDH1KD tx 2.6µM, HT1080-NT tox inconclusive
Cc1ccc(S(=O)(=O)c2nc(-c3ccc(Cl)cc3)oc2N2CCCCCC2)cc1	none (no result: SW480 rerep, MCF10A rerep, HT1080 IDH1KD tx, HT1080-NT tox)
O=C(Nc1cccc(S(=O)(=O)N2CCCCCC2)c1)c1cncc(Br)c1	KB-V1 cytotox inconclusive
Cc1nn2c(-c3ccc(S(=O)(=O)N4CCN(CCO)CC4)o3)nnc2c2ccccc12	SW480 rerep 18.4µM
COc1ccc(-c2cc3ccccc3c(=O)o2)cc1	KB-V1 cytotox inconclusive (no result: SW480 rerep, MCF10A rerep)
COC(=O)[C@H](Cc1ccccc1)NC(=O)/C=C/[C@H]1O[C@@H](n2cc(C)c(=O)[nH]c2=O)C[C@@H]1O	none (no result: SW480 rerep, MCF10A rerep)
